# Test results reported in ChEMBL document CHEMBL3988442, “University of Dundee, Small-Polar-MMV Screening Library” (2021).
# Among all 69,000 compounds or so, about 950 (1.4%) showed an effect of 50% or more. The sample as a whole holds a higher share of strong results than the screen did.
# Tested on: Mycobacterium tuberculosis
# Test: Cornell M. t heat shock assay; note: in the data most compounds retested in dose-response had high values
# Assay type: functional, organism-based
# Parameters: dose or concentration left out as unconfirmed
row,SMILES,Percent Effect [%]
1,COC(=O)CCc1c(C)nn(-c2nc(C)cc(=O)[nH]2)c1C,103.1
2,O=C(c1cnc(-c2ccccn2)s1)N1CCCC(n2cccn2)C1 (configuration not stated),-7.844
3,Clc1ccc2cccnc2c1CN1CCCCC1Cn1cncn1 (configuration not stated),36.55
4,O=C(CCN1CCCN(c2nccs2)CC1)Nc1ccccc1,-8.927
5,Cc1cccnc1CN1CCN(c2noc(-c3ccccc3)n2)CC1,100.3
6,O=C(CCc1ccccc1F)NS(=O)(=O)c1ccc2c(c1)OCCO2,-5.66
7,CCOc1cccc(C(=O)Nc2ccn(CC)n2)c1,10.2
8,CCC1COCCN1C(=O)NCc1nccn1Cc1ccccc1 (configuration not stated),-21.62
9,O=C(NCCc1cccnc1)c1nc2c(s1)CCCN2C(=O)C1CC1.O=C(O)C(F)(F)F,31.31
10,CC(C)C(=O)N1CC[C@@H]2[C@H](CC1)N(Cc1cccnc1)CCS2(=O)=O.O=C(O)C(F)(F)F.O=C(O)C(F)(F)F,-30.61
11,CSCCC1c2nc[nH]c2CCN1Cc1ccccc1C#N (configuration not stated),12.31
12,COc1ccc(C2CCCCCN2S(=O)(=O)N(C)C)cc1 (configuration not stated),68.3
13,CNC(=O)[C@H]1C[C@@H]2CCN(c3nnc(C)s3)C[C@@H]2O1.O=C(O)C(F)(F)F,0.7881
14,CCc1noc(CN2C[C@H]3CC[C@@H]2CN(C2Cc4ccccc4C2)C3)n1,18.74
15,CC1=N[C@@]2(CC[C@@H]3CN(Cc4cccc(Cl)c4)C[C@@H]32)C(=O)N1CC1CC1.O=C(O)C(F)(F)F,3.209
16,CC(C)N(C)Cc1cnc2n1CCN(C(=O)NC1CCCC1)C2.O=C(O)C(F)(F)F,7.687
17,O=c1cc(CN2CCCC2)nc2n1CCCN(CC1CCOCC1)C2,-14.03
18,O=C(O)C(F)(F)F.O=C(O)C(F)(F)F.c1cncc(COCc2nnn3c2CN(Cc2ccsc2)CC3)c1,-26.71
19,Cc1nc(CN(C)C2CCN(CCCc3ccccc3)C2)no1 (configuration not stated),-13.87
20,CC(C)Nc1cc(N2CCC(n3cc(C4CC4)nn3)CC2)ncn1,-24.54
21,Cn1cc(CN2C[C@@H]3COC[C@@H](C(=O)N4CCCCO4)[C@@H]3C2)cn1.O=C(O)C(F)(F)F.O=C(O)C(F)(F)F,6.742
22,Oc1cc(-c2nccs2)nc(C2CCN(Cc3cccs3)CC2)n1,15.4
23,C[C@@H]1CN(Cc2cc(C3CCCCC3)no2)CC[C@@]1(O)C1CC1,-30.44

row,SMILES,Percent Effect [%]
1,CCCN(C(=O)c1cccnc1)c1nc2c(s1)CCc1c-2cnn1C,19.23
2,Cc1nc(NC(C)C)nc2c1CN(Cc1cccs1)CC2,99.87
3,Cc1nc(CCN)cc(N2CCOc3ccc(Cl)cc3C2)n1,51.61
4,COc1ccc(OCCN2CCC(N3CCNC3=O)CC2)cc1,47.29
5,O=C(c1ccoc1)N1CCn2cnc(COCC3CC3)c2C1,1.475
6,CCCn1cc(NC(=O)c2cccc(CN3CC=CC3)c2)nn1,-7.923
7,CCn1cc(NC(=O)CN2CCC(Oc3ccc(F)cc3)CC2)c(C)n1.Cl,-4.397
8,Cc1cnn(CC2CCCN2Cc2nc(C)c3ccccc3n2)c1 (configuration not stated),101.6
9,Cc1cccc(CNC(CN2CCN(C)CC2)c2ccccc2)c1 (configuration not stated),-9.551
10,Cn1cccc1C(=O)N1C[C@H]2CN(CC3CC3)C(=O)[C@H]2C1,12.5
11,O=C(Cn1cccnc1=O)NC(Cc1ccsc1)c1ccccn1 (configuration not stated),17.67
12,CO[C@H]1CN(CC2CC2)[C@@H]2CCCO[C@H]12.O=C(O)C(F)(F)F,13.63
13,Cc1ccc(CN2CCC3(CCCN(Cc4ccc(F)c(F)c4)C3)C2)o1 (configuration not stated),10.97
14,Cc1cc(C)n(CC(=O)NC(Cc2ccsc2)c2ccccn2)c(=O)n1.Cl (configuration not stated),93.95
15,CNc1cc(C)nc(NCc2cc(C)cc3c(C)c(C)[nH]c23)n1,35.24
16,Oc1nc(N2CCCC2)nc2c1CCN(Cc1ccsc1)CC2,-11.88
17,CN1C(=O)CC(c2ccccc2)C12CCN(CC1CC1)CC2.O=C(O)C(F)(F)F (configuration not stated),1.497
18,Cc1ccsc1C(=O)N1C[C@@H]2CN(Cc3ccoc3)CCO[C@@H]2C1.O=C(O)C(F)(F)F,-4.487
19,Cc1noc(C)c1CN1CCc2ncnc(-c3ccncc3)c2CC1.O=C(O)C(F)(F)F.O=C(O)C(F)(F)F,7.897
20,CCc1nc(C2CCCN2CCc2ccccn2)no1 (configuration not stated),107.9
21,CCc1c(C)[nH]c(C2(N)CCCCC2)nc1=O.Cl,-31.03
22,CC(N(C)Cc1nc2c(cnn2C)c(=O)[nH]1)C(C)(C)C (configuration not stated),4.654
23,CS(=O)(=O)N1C[C@H]2C[C@H](C(=O)N3CCOCC3)[C@@H](C1)O2,9.276

row,SMILES,Percent Effect [%]
1,Cn1ccnc1CNc1c(F)cccc1-n1cccn1,55.71
2,O=C(NC[C@]12COC[C@H]1CN(Cc1ccco1)C2)c1ccccc1.O=C(O)C(F)(F)F,-18.08
3,NC(=O)C1Cn2ccnc2C2(CCN(C(=O)NC3CCCC3)CC2)O1.O=C(O)C(F)(F)F (configuration not stated),2.522
4,Cc1cccc(-c2ccc(C(=O)N3CCN(C(C)C)CC3)c(=O)[nH]2)c1,7.848
5,CC(C)N1CCc2c(C(=O)N3CCOCC3)nn(C)c2C1.O=C(O)C(F)(F)F,1.567
6,O=C(NCCc1cccc(Cl)c1)C1CCOCC1,-3.977
7,CN(Cc1ccncc1)Cc1nccn1Cc1ccccc1,6.234
8,Cc1cccc(C2CCCN2S(=O)(=O)N(C)C)n1 (configuration not stated),-7.65
9,Cc1cccc(CN2CCc3ncnc(C4CC4)c3CC2)n1.O=C(O)C(F)(F)F,-23.65
10,Cc1cnn(C2CN(Cc3noc(C4CC4)n3)C2)c1,9.159
11,O=C(NCCc1c[nH]c2ccc(F)cc12)C1(n2cnnn2)CCCCC1,102.2
12,Cc1nc(CN2CCOC(Cn3cccn3)C2)no1 (configuration not stated),-15.93
13,COc1ncccc1CN1C[C@H]2C[C@@H](C(=O)NCC3CC3)N(C)[C@H]2C1.O=C(O)C(F)(F)F.O=C(O)C(F)(F)F.O=C(O)C(F)(F)F,-0.5017
14,O=C1CCCC2=C1C(c1ccc(Cl)cc1Cl)Nc1nonc1N2 (configuration not stated),15.96
15,FC(F)(F)c1ccc2nc([C@H]3CCN(C4CCCCC4)C3)[nH]c2c1,60.59
16,Cc1cc(C(=O)NC2=NCCS2)c(C)n1-c1ccccn1,4.567
17,Cl.Cl.NCC1[C@H]2CN(Cc3ccccc3F)C[C@@H]12 (some centres not stated),-12.63
18,Cc1ccccc1OCC1CCCN(c2cc(N)nc(N)n2)C1 (configuration not stated),94.51
19,CC1(c2ccccc2)CCCN(Cc2cncn2C2CCCC2)C1 (configuration not stated),105.4
20,Cc1ccccc1C(=O)N1C[C@@H]2OCCN(c3ncccn3)[C@@H]2C1.O=C(O)C(F)(F)F,-16.98
21,O=C1N(Cc2ccc(F)c(F)c2)CCCC12CCN(C1CCCC1)C2 (configuration not stated),48.94
22,Cc1ccccc1CS(=O)(=O)c1nnc(C(C)NC(=O)OC(C)(C)C)o1 (configuration not stated),89.48
23,Cc1ccc(C(=O)N2CC3(CCNCC3)c3cc(Cl)ccc32)cn1.O=C(O)C(F)(F)F.O=C(O)C(F)(F)F,1.032

row,SMILES,Percent Effect [%]
1,CS(=O)(=O)NCCn1ccc(-c2cccs2)n1,0.1994
2,Cc1ncsc1C(=O)NCc1ccnc(OCC(F)(F)F)c1,-36.25
3,Cc1cc(NC(=O)NCCc2ccsc2)n(C)n1,63.69
4,c1cnnc(N2CCCC2CNCc2nc3ccccc3o2)c1 (configuration not stated),103.1
5,Cc1cnc(C(=O)N2Cc3ncn(C)c3C(COCC(C)C)C2)cn1.O=C(O)C(F)(F)F (configuration not stated),6.608
6,CCCS(=O)(=O)N1CC(=O)N(Cc2cccc(OC)c2OC)CC(O)C1 (configuration not stated),3.552
7,CCc1[nH]c2c(CNC(=O)C3CNC(=O)C3)cc(C)cc2c1C (configuration not stated),7.867
8,Cc1cs/c(=N/C(=O)c2csc(NCC(C)C)n2)[nH]1,102.2
9,CC(C)N1CCC2(CCCNC2)C1=O.Cl (configuration not stated),-7.448
10,COc1ccc(C2CCCCCN2S(C)(=O)=O)cc1 (configuration not stated),-12.37
11,Fc1ccc(CN[C@@H]2COC[C@H]2c2ccc(F)cc2)cc1.O=C(O)CC(O)(CC(=O)O)C(=O)O,2.118
12,Cc1ccccc1C(C)N(C)Cc1nc2c(cnn2C)c(=O)[nH]1 (configuration not stated),-10.61
13,O=C(NCC1CC1)C1CN(c2ncccn2)Cc2ccnn2C1.O=C(O)C(F)(F)F.O=C(O)C(F)(F)F (configuration not stated),12.91
14,Cc1c(NCc2ccccc2C#N)cccc1-n1cnnn1,16.44
15,CSCC(=O)Nc1nccn1Cc1ccc(Br)cc1,103.2
16,Cc1cc(C)cc(CN2CCC3(CC2)CC(Nc2ncccn2)CO3)c1.O=C(O)C(F)(F)F (configuration not stated),-30.68
17,Cc1nc(CN2CCCC(N(C)c3cnc4ccccc4n3)C2)no1 (configuration not stated),68.17
18,OC(CN(Cc1ccccc1)Cc1ccccn1)c1cccs1 (configuration not stated),66.35
19,Cc1nc(CN2CCCC2c2noc(C3CC3)n2)nc2ccccc12 (configuration not stated),27.9
20,Fc1cccc(CN2CCC(c3noc(-c4ccccn4)n3)CC2)c1F,12.47
21,CN(C)c1nc2c(c(N3CCc4c(c(CO)nn4C)C3)n1)CCNC2,-14.09
22,CC1CCN(c2cc(CCC3CCCN3)ncn2)CC1.Cl (configuration not stated),-19.69
23,Cc1ccc(CNCc2cccc3cn[nH]c23)c(OC2CCOC2)c1 (configuration not stated),3.326
